From PubChem BioAssay (NCATS)
Where “and” joins values, the source holds several entries; their conditions need not be identical. Equal values may be shown once.

Test: qHTS drug screen for cell cycle checkpoint inhibitors in PARPi-resistant BRCA-mutant ovarian cancer cell lines. (AID 1963452)
Details: PEO1/OlaR viability, CellTiter-Glo luminescence, 96 h; measured here: PEO4 Z-AUC; stronger effect = lower value
Outline: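 PEO1, PEO4 and PEO1/OlaR ovarian cancer cells, 600 per well, exposed 96 h at 37C to a dilution series. Viability read by CellTiter-Glo luminescence, normalized to DMSO and empty wells; activity summarized as Z-AUC.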

| SMILES | Z-AUC |
| --- | --- |
| CCOC(=O)[C@@]1(CCCCCCOc2ccc(Cl)cc2)CO1 | 1.21 |
| Cc1cc(-c2cc(OC(=O)c3ccccc3)ccc2Cl)cc2nnc(Nc3ccc(OCCN4CCCC4)cc3)nc12 | -1.13 |
| O=C(NCCCNc1nc(Nc2cccc(CN3CCOCC3)c2)ncc1C1CC1)C1CCC1 | -0.429 |
| Cc1sc2c(c1C)C(c1ccc(Cl)cc1)=N[C@@H](CC(=O)Nc1ccc(OCCOCCOCCOCCNc3cccc4c3C(=O)N(C3CCC(=O)NC3=O)C4=O)cc1)c1nnc(C)n1-2 (stereo partly specified) | -1.49 |
| Cn1ncc2cc(-c3cnc(N)c(Cl)c3N3CCC4(CCNC4=O)CC3)ccc21 | -1.02 |
| C[C@@H]1CN(CC(=O)N2CC(C)(C)c3ncc(Cc4ccc(F)cc4)cc32)[C@@H](CN2CCOC[C@H]2C)CN1 | 0.0229 |
| Cc1nc(NC(=O)N2CCC[C@H]2C(N)=O)sc1-c1ccnc(C(C)(C)C(F)(F)F)c1 | -0.403 and -0.389 |
| C[C@@H](c1ccc2nccn2c1)n1nnc2ncc(-c3cnn(C)c3)nc21 | -0.199 |
| Cn1ncc(Cl)c1-c1cc(C(=O)N[C@H](CN)Cc2cccc(F)c2)sc1Cl | 0.251 |
| O=C(NCCCNC(=O)c1ccc[nH]c1=O)c1cc(-c2ccccc2)on1 | -0.178 |
| COc1cccc(OCCCN)c1-c1cc(Nc2cnc(C#N)cn2)n[nH]1 | -2.98 |
| CCN(c1cc(-c2ccc(CN3CCOCC3)cc2)cc(C(=O)NCc2c(C)cc(C)[nH]c2=O)c1C)C1CCOCC1 | 0.0284 |
| C[C@@H]1COCCN1c1cc(=O)n2c(n1)N(Cc1cncc(Cl)c1)[C@H](C(F)(F)F)CC2 | -0.0495 |
| c1cc(-c2cnn3cc(-c4ccc(N5CCNCC5)cc4)cnc23)c2cccnc2c1 | -1.83 |
| COc1ccc2nc3n[nH]c(C)c3c(NCCOCCO)c2c1 | 0.00576 |
| COc1ccc(-c2c(C)nn3c(NCCN4CCOCC4)cc(C)nc23)cc1OC | 0.395 |

| SMILES | Z-AUC |
| --- | --- |
| COC(C)(C)CCn1nc(Nc2c(C)cccc2C)c2cnc(Nc3ccc(OCCN4CCCC4)c(F)c3)nc21 | 0.564 |
| COc1ccc(CNc2nc(N(CCO)CCO)nc3c2ncn3C(C)C)cc1 | -0.51 |
| Cc1nnc(C[C@@H]2C=C(c3ccc(Cl)cc3)c3ccccc3-n3c(C)nnc32)o1 | 0.589 |
| CC(/C=C/C(=O)NO)=C\[C@@H](C)C(=O)c1ccc(N(C)C)cc1 | -1.61 |
| O=C(N[C@H]1CCC[C@H](CO)C1)C1CCN(c2nc3cc(Cl)c(-c4ccc(Cl)cc4)cc3o2)CC1 | -0.768 |
| CN1CCN(C2CCN(C(=O)Nc3cc(Oc4ccc(NC(=O)C5(C(=O)Nc6ccc(F)cc6)CC5)c(F)c4)ccn3)CC2)CC1 | -0.114 |
| CCCCNc1ncc(-c2ccc(CN3CCOCC3)cn2)c(NC2CCC(O)CC2)n1 (stereo unspecified) | -0.666 |
| COc1cc2c(cc1OC(C)C)[C@H](c1ccc(Cl)cc1)N(c1ccc(N(C)CC3CCC(N4CCN(C)C(=O)C4)CC3)cc1)C(=O)C2 (stereo partly specified) | 0.545 |
| Cn1ncc(Cl)c1-c1cc(C(=O)NC(CN)Cc2ccc(F)c(F)c2)oc1Cl (stereo unspecified) | 0.353 |
| O=C(NCC(=O)N1CCCC1)Nc1ccc2cnccc2c1 | -1.01 |
| O=C(Nc1ccnc(NC(=O)C2CC2)c1)c1c(Cl)cccc1Cl | -0.923 |
| COCCNCc1ccc(-c2cc3nccc(Oc4ccc(NC(=O)C5(C(=O)Nc6ccc(F)cc6)CC5)cc4F)c3s2)nc1 | -0.561 |
| Cc1cc(C(=O)Nc2cc(Nc3ccc4c(/C=C/c5ccccn5)n[nH]c4c3)ccc2F)n(C)n1 | -0.912 |
| Cc1[nH]c2ccccc2c1CCNCc1ccc(/C=C/C(=O)NO)cc1 | -1.35 |
| OC(c1ccc(-c2ccc(CN3CCN(Cc4ccncc4)CC3)cc2)c(F)c1)(C(F)(F)F)C(F)(F)F | -0.000497 |
